# Test results as given in the supplement of paper PMC9262897, “Low-cost anti-mycobacterial drug discovery using engineered E. coli” (Nature Communications, 2022).
# Structures can show the parent of a compound that is named as a salt. ± gives the standard deviation of the averaged measurements.
# Tested on: E. coli TESEC Mtb DapB
# Assay: growth (OD600 after 10 h); higher = more growth (less inhibition)
# Settings: arabinose induction (level): High; compound 0.1 mM; raw OD600 reference: median of DMSO wells […], cell-free background 0.041
# Protocol: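 TESEC E. coli strains in which the native enzyme is deleted and replaced by arabinose-inducible Mtb Asd, DapB, CysH or TrpD, each grown in its selective medium. Strains were screened against the Prestwick library at 0.1 mM and 1% DMSO in 384-well format at low and high arabinose induction. Growth is read as OD600 after 10 h in triplicate.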
row,Compound,growth
1,CCN(C(C)=O)c1cccc(-c2ccnc3c(C#N)cnn23)c1 [Zaleplon],0.179 ± 0.013
2,"CN1CCC2(C)c3cc(O)ccc3N(C)C12 (single isomer, unassigned; (-)) [(-)-Eseroline fumarate salt]",0.197 ± 0.0051
3,CO[C@]12C[C@@H](COC(=O)c3cncc(Br)c3)CN(C)[C@@H]1Cc1cn(C)c3cccc2c13 [Nicergoline],0.227 ± 0.014
4,O=C(O)CCCc1ccc(N(CCCl)CCCl)cc1 [Chlorambucil],0.209 ± 0.023
5,O=c1[nH]c2ccccc2n1C1CCN(CCCC(c2ccc(F)cc2)c2ccc(F)cc2)CC1 [Pimozide],0.186 ± 0.015
6,C[C@H](N)[C@H](O)c1ccc(O)c(O)c1 [Levonordefrin],0.167 ± 0.003
7,C=C(C)[C@@H]1[C@H]2OC(=O)[C@@H]1[C@]1(O)C[C@H]3O[C@]34C(=O)O[C@H]2[C@]14C [Picrotoxinin],0.197 ± 0.0075
8,CC(=O)O[C@H]1C[C@@H]2CC[C@@H]3[C@H](CC[C@@]4(C)[C@H]3C[C@H]([N+]3(C)CCCCC3)[C@@H]4OC(C)=O)[C@@]2(C)C[C@@H]1[N+]1(C)CCCCC1 [Pancuronium bromide],0.191 ± 0.026
9,CC(NC(C)(C)C)C(=O)c1cccc(Cl)c1 (stereo not given) [Bupropion hydrochloride],0.202 ± 0.0039
10,C#CCN(C)[C@H](C)Cc1ccccc1 [Selegiline hydrochloride],0.222 ± 0.018
11,CC[C@@H](C(N)=O)N1CCCC1=O [Levetiracetam],0.188 ± 0.0023
12,C[C@]12Cc3c[nH]nc3C[C@@H]1CC[C@@H]1[C@@H]2CC[C@@]2(C)[C@H]1CC[C@]2(C)O [Stanozolol],0.219 ± 0.018
13,"NCC(O)c1ccc(O)cc1 (racemic) [(+,-)-Octopamine hydrochloride]",0.203 ± 0.0088
14,C[C@]12CC[C@H](O)C[C@H]1CC[C@@H]1[C@@H]2CC[C@]2(C)[C@@H](C3=CC(=O)OC3)CC[C@]12O [Digitoxigenin],0.165 ± 0.0087
15,C=CCN1CC[C@]23c4c5ccc(O)c4O[C@H]2C(=O)CC[C@@]3(O)[C@H]1C5 [Naloxone hydrochloride],0.202 ± 0.0047
16,CN1C(=O)CCS(=O)(=O)C1c1ccc(Cl)cc1 (stereo not given) [Chlormezanone],0.193 ± 0.0088
17,C[C@]12COC(=O)C[C@@H]1CC[C@@H]1[C@@H]2CC[C@@]2(C)[C@H]1CC[C@]2(C)O [Oxandrolone],0.14 ± 0.0074
18,COc1cc2c(c(OC)c1OC)-c1ccc(OC)c(=O)cc1[C@@H](NC(C)=O)CC2 [Colchicine],0.204 ± 0.018
19,CCC1(CC)C(=O)C=CNC1=O [Pyrithyldione],0.205 ± 0.014
20,CCNCC(O)c1cccc(O)c1 (stereo not given) [Etilefrine hydrochloride],0.205 ± 0.0026

# Same assay, conditions: arabinose induction (level): Low; compound 0.1 mM; raw OD600 reference: median of DMSO wells 0.227, cell-free background 0.041
row,Compound,growth
1,CCN(C(C)=O)c1cccc(-c2ccnc3c(C#N)cnn23)c1 [Zaleplon],0.201 ± 0.0029
2,"CN1CCC2(C)c3cc(O)ccc3N(C)C12 (single isomer, unassigned; (-)) [(-)-Eseroline fumarate salt]",0.209 ± 0.034
3,CO[C@]12C[C@@H](COC(=O)c3cncc(Br)c3)CN(C)[C@@H]1Cc1cn(C)c3cccc2c13 [Nicergoline],0.277 ± 0.028
4,O=C(O)CCCc1ccc(N(CCCl)CCCl)cc1 [Chlorambucil],0.259 ± 0.023
5,O=c1[nH]c2ccccc2n1C1CCN(CCCC(c2ccc(F)cc2)c2ccc(F)cc2)CC1 [Pimozide],0.227 ± 0.035
6,C[C@H](N)[C@H](O)c1ccc(O)c(O)c1 [Levonordefrin],0.176 ± 0.043
7,C=C(C)[C@@H]1[C@H]2OC(=O)[C@@H]1[C@]1(O)C[C@H]3O[C@]34C(=O)O[C@H]2[C@]14C [Picrotoxinin],0.216 ± 0.0066
8,CC(=O)O[C@H]1C[C@@H]2CC[C@@H]3[C@H](CC[C@@]4(C)[C@H]3C[C@H]([N+]3(C)CCCCC3)[C@@H]4OC(C)=O)[C@@]2(C)C[C@@H]1[N+]1(C)CCCCC1 [Pancuronium bromide],0.203 ± 0.055
9,CC(NC(C)(C)C)C(=O)c1cccc(Cl)c1 (stereo not given) [Bupropion hydrochloride],0.261 ± 0.086
10,C#CCN(C)[C@H](C)Cc1ccccc1 [Selegiline hydrochloride],0.219 ± 0.0087
11,CC[C@@H](C(N)=O)N1CCCC1=O [Levetiracetam],0.229 ± 0.023
12,C[C@]12Cc3c[nH]nc3C[C@@H]1CC[C@@H]1[C@@H]2CC[C@@]2(C)[C@H]1CC[C@]2(C)O [Stanozolol],0.193 ± 0.0045
13,"NCC(O)c1ccc(O)cc1 (racemic) [(+,-)-Octopamine hydrochloride]",0.271 ± 0.022
14,C[C@]12CC[C@H](O)C[C@H]1CC[C@@H]1[C@@H]2CC[C@]2(C)[C@@H](C3=CC(=O)OC3)CC[C@]12O [Digitoxigenin],0.171 ± 0.003
15,C=CCN1CC[C@]23c4c5ccc(O)c4O[C@H]2C(=O)CC[C@@]3(O)[C@H]1C5 [Naloxone hydrochloride],0.255 ± 0.059
16,CN1C(=O)CCS(=O)(=O)C1c1ccc(Cl)cc1 (stereo not given) [Chlormezanone],0.207 ± 0.011
17,C[C@]12COC(=O)C[C@@H]1CC[C@@H]1[C@@H]2CC[C@@]2(C)[C@H]1CC[C@]2(C)O [Oxandrolone],0.154 ± 0.015
18,COc1cc2c(c(OC)c1OC)-c1ccc(OC)c(=O)cc1[C@@H](NC(C)=O)CC2 [Colchicine],0.228 ± 0.035
19,CCC1(CC)C(=O)C=CNC1=O [Pyrithyldione],0.23 ± 0.01
20,CCNCC(O)c1cccc(O)c1 (stereo not given) [Etilefrine hydrochloride],0.224 ± 0.035
